Source: PubChem
BoNT-A LC inh2 – blocks Botulinum neurotoxin A light chain protease. multiplex microsphere protease substrate cleavage, flow cytometry. inhibition, % at 10 µM. 360,000 tested, 0.17% active; also: plate controls were buffer without enzyme for full effect and enzyme alone for no effect
PfHsp40 rescue – rescue of PfHsp40-mediated yeast toxicity. S. cerevisiae expressing PfHsp40, growth rescue, ATP luminescence. growth rescue, % at 12.5 µM. 340,000 tested, 0.68% active. AID 504582; in the data active = growth rescue above about 28%, passing the limit was not always enough; inconclusive = no clear call, values can overlap the other calls;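 also: yeast W303a lacking pdr1 and pdr3 grown in galactose medium; growth measured after three days at 30 °C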
Anthrax LF prot – anthrax lethal factor protease inhibition; inhibition, % at 10 µM; P15917; multiplex microsphere protease cleavage assay, LF; 360,000 tested, 0.12% active; also: plate controls were buffer without enzyme for full effect and enzyme alone for no effect
BoNT F protease – BoNT F light chain protease inhibition; Multiplex microsphere protease cleavage assay, flow cytometry; inhibition, % at 10 µM; 360,000 tested, 0.22% active; in the data active = inhibition above about 35%, passing the limit was not always enough; inconclusive = no clear call, values can overlap the other calls; also: plate controls were buffer without enzyme for full effect and enzyme alone for no effect
Bead autofluor – counter-screen for toxin protease inhibitors: compound fluorescence | AID 624483 | compound autofluorescence counterscreen, microsphere flow cytometry; active compounds read high | fluorescence intensity (concentration not given with the values) | 360,000 tested, 3.1% active; in the data active = fluorescence intensity above about 16000; inconclusive = no clear call, values can overlap the other calls
MazEF act – increases E. coli MazEF RNase cleavage of RNA. P0AE70. FAM/BHQ RNA-DNA oligo cleavage fluorescence, 5 h. activation, % at 20 µM. 350,000 tested, 0.32% active; in the data active = activation above about 50%
Target sequence (P0AE70 whole entry, looked up): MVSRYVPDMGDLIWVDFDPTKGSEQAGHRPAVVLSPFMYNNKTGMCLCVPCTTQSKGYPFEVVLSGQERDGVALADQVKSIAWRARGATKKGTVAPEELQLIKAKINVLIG
* marks the source's active call; other numbers are inactive results; u = inconclusive; x = no result shown; ! = not confirmed by another sample. An excerpt weighted towards active compounds, which were near 4.3% of everything screened. Rule as the data show it, unless noted: active = inhibition above about 30%; inconclusive = no clear call, values can overlap the other calls; inactive = below that.

SMILES	BoNT-A LC inh2	PfHsp40 rescue	Anthrax LF prot	BoNT F protease	Bead autofluor	MazEF act
Cn1c(SCc2ccc(C#N)cc2)nnc1-c1ccccc1	-0.5	-0.3	4.5	-7.1	3144	-0.4
COC(=O)Nc1ccc(S(=O)(=O)N2CCCc3cccc(O)c32)cc1	0.9	-1.7	-3.3	-3.3	2979	-4.5
CC1=NN(c2ccccc2)C(=O)/C1=C/c1cc(C)n(C2CC2)c1C	1.2	-0.5	-2.1	-5.4	3641	77.1*
CNc1cc(-n2nc(C)cc2-c2ccccc2)ncn1	0.7	-0.7	-6.5	-0.6	3370	-0.8
Cc1ccc(S(=O)(=O)NCC(=O)NCC(=O)OC(C(=O)NC(N)=O)C(C)C)cc1C (stereo not drawn)	-0.2	1.0	-4.8	0.4	4179	4.8
Cc1ccc2ncc([N+](=O)[O-])n2c1	3.0	0.3	-0.8	3.5	21684*	-1.0
Cc1cc(C)c(NC(=O)CNC(=O)COC(=O)/C=C/c2cccs2)c(C)c1	x	1.4	x	x	x	-14.5
C/C=C/C1=CC(=O)C[C@H](c2ccc(Cl)cc2)C1	0.1	0.1	1.5	-0.9	4015	5.9
CCCOc1cc(N(CC)CC)ccc1/C=C(/C#N)c1nc2ccc(C)cc2[nH]1	3.4	1.2	1.8	44.7*	23823*	-504.4
COc1ccc(OC)c(N(CC(=O)N2CCC(C)CC2)S(=O)(=O)c2ccccc2)c1	u	0.0	-7.4	0.2	20367*	-5.7
COc1ccc(NC(=O)C(NC(=O)c2ccccc2)C(C)C)cc1 (stereo not drawn)	0.4	3.4	-5.6	5.0	5635	5.0
COc1ccc2nc(C)cc(Nc3ccc(C)cc3)c2c1	-1.9	-0.3	7.7	u	3745	14.8
CC(=O)NC(C)C(c1cccs1)N1CCN(c2ccccc2)CC1 (stereo not drawn)	u	0.5	-1.7	0.8	16460*	4.2
Cc1ccc(S(=O)(=O)N(CC(=O)N2CCN(c3ccccc3F)CC2)C2CCCCC2)cc1	-0.9	1.6	-1.3	-3.0	20732*	2.5
O=C(O)CSCCn1cccn1	-1.4	-1.1	-1.9	-2.7	9386	6.3
C[C@H]1CCC/C=C/[C@@H]2C[C@H](O)C[C@H]2[C@H](O)/C=C/C(=O)O1	-0.6	47.1*!	-6.1	0.6	4494	1.0
Cc1ccc(CN2CC(C(=O)N(Cc3nnc(-c4ccccc4Cl)o3)C3CC3)CC2=O)cc1 (stereo not drawn)	1.3	561.3*	1.2	-2.5	5105	-2.4
OCCNCCCOc1ccc(Cl)cc1Br	0.5	-1.0	-4.5	-1.4	22475*	-0.1
Cc1cc(C)cc(Oc2nn[nH]n2)c1	-0.6	-0.7	1.2	-3.8	24301*	1.5
COC(=O)c1ccc(CSc2nc(N)cc(N)n2)cc1	0.4	0.6	-2.6	-0.1	23371*	8.8
COc1ccc(C(=O)Nc2ccccc2C(=O)N(Cc2ccco2)C(C(N)=O)C(C)C)cc1 (stereo not drawn)	0.3	-1.3	-1.8	2.9	22943*	-13.0
O=C(CSc1nc(-c2ccco2)cc(C(F)(F)F)n1)Nc1ccc2c(c1)CCC2	1.6	1.2	-1.2	9.5	3453	6.3
CN(C(=O)Cn1cc(C(F)(F)F)ccc1=O)c1c(N)n(Cc2ccccc2)c(=O)[nH]c1=O	-0.1	0.1	-4.5	-1.7	3366	-0.2
CCCCc1[nH]c(=O)c(C#N)c2c1CSC(C)(C)C2	1.5	-0.9	-4.5	0.6	22475*	-1.7
CCn1c(/C=C/c2ccc(O)cc2)nc2ccccc2c1=O	1.8	1.3	-4.8	-12.7	3444	1.1
SMILES	BoNT-A LC inh2	PfHsp40 rescue	Anthrax LF prot	BoNT F protease	Bead autofluor	MazEF act
CC(C)CC(=O)Nc1cccc(-c2nc3ccccc3o2)c1	0.3	0.1	1.2	-1.9	23031*	3.3
CCN1CCN(CC(O)COCc2ccccc2)CC1 (stereo not drawn)	0.6	1.1	0.4	3.6	2440	-5.4
COc1cc(C2NC(=S)NC(c3ccccc3)=C2C(C)=O)cc(Cl)c1OCC(=O)O (stereo not drawn)	0.2	-0.3	0.9	-0.6	23312*	5.2
CCN(CC)N=Nc1[nH]nc2nc(C)cc(C)c12	-0.2	45.1*	0.8	-7.8	3100	1.3
COc1ccccc1N1CCN(C(=O)CSc2nc(C)c(C)c(=O)[nH]2)CC1	-0.6	0.3	0.6	-4.4	4485	-3.2
O=C(CN1C(=O)COc2ccccc21)N1CCN(c2ccccc2F)CC1	-0.9	83.5*	-1.6	-12.3	8174	5.1
CCN(CC)c1ccc(C=Nc2ccccc2C)c(O)c1	50.8*	-2.5	33.5*	19.3	6889	3.8
O=[N+]([O-])c1cc(Br)c(Nc2ccccc2)c([N+](=O)[O-])c1	-3.1	67.1*	-0.9	-5.7	3507	1.0
Cc1ccccc1N(Cc1ccccc1F)S(C)(=O)=O	1.4	0.1	-0.3	-1.0	23221*	-3.8
COC(=O)C1CN(C(=O)C(C)Oc2ccc(F)cc2)c2ccccc2O1 (stereo not drawn)	-1.6	0.3	-11.0	14.4	3685	9.7
COc1cc(NC(=O)CNc2cccc(S(=O)(=O)N3CCOCC3)c2)cc(OC)c1	13.7	-1.6	-2.5	6.9	u	-1.2
CSc1ccc(/C=N/n2c(C)cc(C)cc2=O)cc1	u	-0.5	0.1	-4.6	23602*	4.0
Cc1ccc(S(=O)(=O)N2CCOCC2)cc1C(=O)Nc1c(C)n(C)n(-c2ccccc2)c1=O	u	1.6	-4.3	-2.8	22630*	-1.5
Cc1cc(NCc2ccccn2)n2nc(C)c(-c3ccc(Cl)cc3)c2n1	-1.2	8.2	-3.3	-10.6	6751	-1.3
O=c1c2ccccc2nc(-c2ccoc2)n1-c1ccccc1Cl	1.0	-0.4	-1.8	2.1	22805*	-18.9
CCCC(=O)C1=C(O)C(C(=O)OC)C(C)(C)CC1=Nc1ccc(N)cc1 (stereo not drawn)	4.2	0.4	-0.2	9.3	21083*	13.2
COc1cccc(NC(=O)c2cnsn2)c1	-1.6	0.8	-4.1	-2.0	17160*	4.5
Cc1cccc(C(=O)N2CCCC(Nc3ccc(C)c(C)c3)C2)n1 (stereo not drawn)	-1.2	-0.1	0.7	-6.7	6410	7.6
O=C(Nc1c(-c2ccccc2)nc2ccccn12)c1ccccc1	0.0	-1.9	-9.5	-18.1	4698	5.6
Cc1ccc(CNC(=O)C2CCC(=O)N(CCc3cccc(F)c3)C2)cc1 (stereo not drawn)	3.1	1.2	0.5	4.9	5909	2.6
CCOC(=O)C1CCCN(C(=S)Nc2ccc(C)cc2C)C1 (stereo not drawn)	0.2	-1.8	-0.7	-1.5	16244*	2.3
Cc1ccc2c(c1)N(CC(=O)NCc1cccs1)C(=O)CO2	-0.9	0.4	-1.0	-7.0	9907	3.9
